Cruzain inh noDet = inhibitors of Trypanosoma cruzi cruzain without detergent. P25779. purified cruzain, Z-FR-AMC fluorescence, no detergent. Potency, µM, without a hit: max response, negative = inhibition, usual class: inhibitors. actives 2.3% (n = 200,000). AID 1476;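 note: plate controls were enzyme without inhibitor for no effect and buffer without enzyme for full effect; nearly all actives have a fitted effect of over 40% in size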
Target sequence (P25779 123-467 limits assumed): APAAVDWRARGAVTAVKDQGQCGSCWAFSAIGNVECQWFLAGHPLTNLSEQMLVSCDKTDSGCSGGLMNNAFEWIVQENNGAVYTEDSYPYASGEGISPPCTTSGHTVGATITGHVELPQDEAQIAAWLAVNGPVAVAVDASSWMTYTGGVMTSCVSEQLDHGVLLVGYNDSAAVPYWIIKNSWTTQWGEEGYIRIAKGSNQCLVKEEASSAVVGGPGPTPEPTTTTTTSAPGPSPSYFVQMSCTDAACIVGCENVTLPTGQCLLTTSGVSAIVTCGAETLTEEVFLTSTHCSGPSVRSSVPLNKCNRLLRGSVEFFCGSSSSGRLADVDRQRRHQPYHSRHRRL
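Detergent-free condition (0.00005% Triton X-100) in acetate buffer pH 5.5 with DTT. 1.5 nM enzyme and compound were pre-mixed 15 min, then 2 uM Z-FR-AMC substrate added; reaction progress from fluorescence change between first and third reads (60 s).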
Cruzain inh Det = cruzain (T. cruzi) inhibition with detergent; P25779; purified cruzain, Z-FR-AMC fluorescence, 0.01% Triton; Potency, µM, without a hit: max response, negative = inhibition, most hits filed as inhibitors; actives 0.43% (n = 200,000);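 note: plate controls were neutral wells for no effect and buffer without enzyme for full effect; nearly all actives have a fitted effect of over 40% in size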
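Purified cruzain (1.5 nM final) was preincubated with compounds for 15 min at room temperature in 100 mM sodium acetate pH 5.5, 5 mM DTT, 0.01% Triton X-100. Reaction started with 2 uM Z-FR-AMC; AMC fluorescence change over 60 s gave activity.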
Active calls of the source: *; ? = inconclusive; ! = not confirmed by another sample. Most compounds without a hit are left out; they make up all but 2.4% or so of the library. Calls come from the whole dose curve; as a rule, active = well fitted curve in the direction sought with a large enough effect; inconclusive = small, poorly fitted or top-dose-only effect, or another doubt; inactive = no such curve, though single readings can be large; an effect the other way counts as inactive or inconclusive. Potency is the fitted concentration of half-maximal effect.

SMILES	Cruzain inh noDet	Cruzain inh Det
COc1ccc(N2C(=O)CC(Nc3ccc(C)cc3)C2=O)cc1 (configuration not stated)	?	4%
COc1ccc(Cl)cc1NS(=O)(=O)c1cc(Cl)ccc1OC	2%	-2%
CC(/C=C/c1ccc(O)cc1)=N/O	7.9µM*	22µM*
CCNC(=O)c1c2c(nc3ccccc13)C(=O)N(C1CCCCC1)C2	1%	-4%
Clc1cccc(/C=N/Nc2nc(Cl)nc3ccccc23)c1	?	-10%
CCc1nc2ccccc2n2c(-c3ccc(C)cc3)c3c(=O)n(C)c(=O)n(C)c3c12	-2%	-3%
Oc1c(C=C2N=c3ccccc3=N2)sc(=S)n1C1CCCCC1	13µM*!	-4%
Cc1ccc(-n2c(SCC(=O)Nc3ccc4c(c3)OCO4)nc3c([nH]c4ccccc43)c2=O)cc1	13µM*	-4%
CN(C)CCNc1nc(-c2ccco2)c2c(c1C#N)CC(C)(C)OC2	4%	-5%
Cc1ccc(C2c3[nH]c4ccccc4c3CCN2C(=O)Nc2ccc(C)c(C)c2)cc1 (configuration not stated)	?	1%
CN(C)c1ccc(C(=O)NCc2ccc3c(c2)CCN3C(=O)c2ccc(Cl)cc2)cc1	-2%	6%
Cn1c(=O)c2c(ncn2CC(=O)Nc2cccc(Cl)c2Cl)n(C)c1=O	?	28µM*
CCOc1ccc2nc(N3CCC(C(=O)Nc4ccccc4CC)CC3)sc2c1	-20%	-3%
O=C(COC(=O)c1c2c(nc3ccccc13)CCCC2)Nc1ccc2c(c1)OCO2	25µM*	-6%
CN1CCN(c2ccc(Cl)cc2NC(=O)c2ccc(S(=O)(=O)N(C)C)cc2)CC1	-1%	5%
COc1ccc(NC(=O)Cn2cc(S(=O)(=O)c3ccccc3)c(=O)c3cc(C)ccc32)cc1Cl	25µM*	-4%
CC(=O)c1ccc(NC(=O)c2ccc(CN3C(=O)CCn4nc(C)cc43)cc2)cc1	-20%	-5%
COc1cccc(-n2c(SCc3ccccc3C)nc3c([nH]c4ccccc43)c2=O)c1	4µM*	0%
CCOc1ccccc1CNC(=O)CN1C(=O)C2CCCCN2c2ccc(C(=O)N(C)C)cc21 (configuration not stated)	26%	5%
COc1ccc2c(c1)c(=O)c(S(=O)(=O)c1ccccc1)cn2CC(=O)Nc1ccc(C)c(Cl)c1	20µM*	-5%
Cc1cc(C)nc(N/N=C/c2ccccc2OCc2ccc([N+](=O)[O-])cc2)n1	-16%	-4%
COc1ccc(N=C2NC(=O)S/C2=C\c2ccc(N(C)C)cc2)cc1	?	-3%
CS(=O)(=O)N1CCN(c2ccccc2NC(=O)c2cccc3ccccc23)CC1	6%	-2%
Cc1ccc(NC(=O)c2cc(C(=O)c3cc(Cl)ccc3O)cn(-c3ccc(C)cc3)c2=O)cc1	5µM*	-2%
O=C(CCCn1c(=O)[nH]c2ccccc2c1=O)NCc1ccccc1Cl	-3%	-5%
SMILES	Cruzain inh noDet	Cruzain inh Det
O=C(NCCN1CCN(c2cccc(Cl)c2)CC1)Nc1ccccc1C(F)(F)F	2%	-3%
Cc1cccc(NC(=O)Cn2nnc(C(=O)NCc3cccs3)c2N)c1	?	0%
CN(C(=O)CSc1nc2ccc(NC(=O)c3cccc(F)c3)cc2s1)c1ccccc1	-27%	-5%
Cc1sc(NC(=O)c2ccc(OCC(C)C)cc2)c(C(N)=O)c1-c1ccc(Cl)cc1Cl	10µM*	?
O=C(COC(=O)CNC(=O)c1ccc(Cl)cc1)Nc1ccc2c(c1)OCCO2	10µM*	14µM*
CCOC(=O)c1c(-c2ccccc2)oc2ccc(OCc3ccc(C)cc3)cc12	10%	-1%
CCC(=O)O[C@@]1(C(=O)CCl)[C@@H](C)C[C@@H]2[C@H]3CCC4=CC(=O)C=C[C@@]4(C)[C@]3(F)[C@@H](O)C[C@@]21C	8%	-7%
Cn1cc(/C=C2/SC(=O)N(CC(=O)Nc3ccc4c(c3)OCO4)C2=O)c2ccccc21	25µM*	-1%
COc1ccccc1[C@@H]1C(c2cccc(C)c2)=NN(c2ccc(Br)cc2)[C@H]1C(=O)N1CCOC1=O	10µM*	-3%
Cc1cc(C)nc(/N=C(/NC(=O)Nc2ccc(Cl)c(Cl)c2)Nc2ccccc2)n1	?	-2%
Cc1cccc(C(=O)Nc2cc(-c3ccccc3F)nn2-c2ccccc2)c1	-8%	-1%
Cc1oc(/N=C/c2c(O)ccc3ccccc23)c(C#N)c1C	13µM*	-10%
COc1ccc(-c2cc(C3CC3)nc3sc(C#N)c(N)c23)cc1	-4%	-10%
Cc1ccc(C(=O)N(Cc2ccco2)c2ccccn2)cc1	11%	-2%
CCN(CC)CCCNC(=O)c1ccc2nc(N3CCCCC3)sc2c1	13%	-5%
CC1=NN2C(=N)/C(=C\c3ccc(SCc4ccccc4)o3)C(=O)N=C2S1	7.9µM*	-1%
CCNc1ncc2nc(-c3cccs3)c(=O)n(CCC#N)c2n1	-4%	-7%
NC(=S)N=Nc1c(O)[nH]c2ccccc12	13µM*	?
Cc1ccc(C(=O)NC(=S)Nc2cccc(-c3nc4ccccc4s3)c2)cc1	?	0%
Cc1ccccc1Nc1oc(-c2ccccc2)nc1-c1ccccc1	-9%	0%
CCOC(=O)c1c(C)oc2nc(C)nc(NC(C)c3ccccc3)c12 (configuration not stated)	-7%	-2%
O=S(=O)(Nc1nc2ccccc2nc1Nc1ccc2c(c1)OCO2)c1ccccc1	?	-3%
CC(C)(C)OC(=O)N[C@@H](Cc1ccccc1)c1nnc(S(=O)(=O)Cc2ccccc2)o1	32µM*	16µM*
Cc1ccc(/C=C/C(=O)OCC(=O)Nc2ccccc2Sc2ccccc2)cc1	13µM*	-6%
COc1cccc(CNC(=O)CN2C(=O)CSc3c2c(C)nn3-c2ccccc2)c1	-7%	-3%
Cc1ccc(NC(=O)C(=O)NCCCN2CCOCC2)cc1C	3%	0%
CC(C)C[C@@H]1NC(=O)[C@H](C(C)C)NC(=O)c2cc([N+](=O)[O-])cc(I)c2NCC[C@@H](C(N)=O)NC1=O	5%	14µM*
O=c1oc2cc(OCc3ccc(C(F)(F)F)cc3)ccc2cc1-c1ccccn1	-10%	3%
Cc1csc2nc(-c3cccc(NC(=O)c4cccc(F)c4)c3)cn12	?	-6%

Assay outcomes deposited in PubChem BioAssay by National Center for Advancing Translational Sciences (NCATS).
